The values below come from PubChem BioAssay (EPA / NIEHS).

Read-out in assay [1]: Monocyte Chemoattractant Protein-1 (MCP1), CCL2 (gene 6347)
Kind of assay: BSK_IMphg_MCP1: BioMAP Diversity Plus: IMphg Assay for Monocyte Chemoattractant Protein-1 (MCP1) Biomarker Activity (AID 2284253). The note with it: primary human endothelial cells with macrophages. The essentials: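 ELISA readout of MCP-1 at 24 hours in IMphg co-cultures of venular endothelial cells and macrophages, normalised to DMSO; parallel cultures stained with sulforhodamine B for overt cytotoxicity.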

Read-out in assay [2]: Interleukin-8 (IL8), CXCL8 (gene 3576)
Description: BSK_KF3CT_IL8: BioMAP Diversity Plus: KF3CT Assay for Interleukin-8 (IL8) Biomarker Activity (AID 2284254). The note with it: primary human keratinocytes with fibroblasts. In outline:
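Human primary keratinocyte plus foreskin fibroblast co-culture dosed with test chemicals; IL-8 measured by ELISA 24 h after dosing. Activity fitted in the positive direction relative to DMSO negative control.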

Read-out in assay [3]: Macrophage Inflammatory Protein-1 Alpha (MIP1a), CCL3 (gene 6348)
Kind of assay: BSK_IMphg_MIP1a: BioMAP Diversity Plus: IMphg Assay for Macrophage Inflammatory Protein-1 Alpha (MIP1a) Biomarker Activity (AID 2284255). The conditions noted are these: primary human endothelial cells with macrophages. The essentials: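 MIP-1a protein levels were quantified by ELISA after 24 h treatment of human endothelial cell–macrophage co-cultures, compared with DMSO. Parallel cultures were fixed with TCA and stained with 0.1% SRB to gauge overt cytotoxicity.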

Read-out in another assay: CD69, CD69 (gene 969)
Description: BSK_IMphg_CD69: BioMAP Diversity Plus: IMphg Assay for CD69 Biomarker Activity (AID 2284257). The note with it: primary human endothelial cells with macrophages. In outline: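 Readout is ELISA for CD69 in primary human venular endothelial cell/macrophage co-culture, taken at 24 h post-dosing. SRB staining of parallel cultures gauged overt cytotoxicity; signal increase versus DMSO defined activity.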

Read-out in assay [4]: Eotaxin 3, CCL26 (gene 10344)
Description: BSK_BF4T_Eotaxin3: BioMAP Diversity Plus: BF4T Assay for Eotaxin 3 Biomarker Activity (AID 2284258). The note with it: primary human bronchial epithelial cells with fibroblasts. In outline: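 ELISA measurement of Eotaxin-3 after 24 h chemical exposure in a bronchial epithelial/dermal fibroblast co-culture, with DMSO as baseline. Parallel SRB staining (0.1% SRB after 10% TCA fixation, 560 nm) flagged overt cytotoxicity.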

Read-out in assay [5]: Monocyte Chemoattractant Protein-1 (MCP1), CCL2 (gene 6347)
Kind of assay: BSK_BF4T_MCP1: BioMAP Diversity Plus: BF4T Assay for Monocyte Chemoattractant Protein-1 (MCP1) Biomarker Activity (AID 2284259). The conditions noted are these: primary human bronchial epithelial cells with fibroblasts. The essentials: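 MCP-1 ELISA readout taken 24 h after dosing in the BF4T system (bronchial epithelial cells plus dermal fibroblasts). Parallel SRB total-protein staining flagged cytotoxicity; DMSO served as baseline, positive fitting direction.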

Read-out in assay [6]: Intercellular Adhesion Molecule 1 (ICAM1), ICAM1 (gene 3383)
Kind of assay: BSK_BF4T_ICAM1: BioMAP Diversity Plus: BF4T Assay for Intercellular Adhesion Molecule 1 (ICAM1) Biomarker Activity (AID 2284260). The note with it: primary human bronchial epithelial cells with fibroblasts. In outline:
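ICAM-1 levels measured by ELISA after 24 h chemical treatment of bronchial epithelial cell/dermal fibroblast co-cultures, read against DMSO baseline. Overt cytotoxicity checked in parallel cultures by sulforhodamine B staining.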

Read-out in assay [7]: Interleukin-8 (IL8), CXCL8 (gene 3576)
Description: BSK_MyoF_IL8: BioMAP Diversity Plus: MyoF Assay for Interleukin-8 (IL8) Biomarker Activity (AID 2284261). The note with it: primary human lung fibroblasts. The essentials:
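ELISA read-out of IL-8 from primary human lung fibroblasts, 24 h post-dose; positive-direction curve fitting relative to DMSO vehicle baseline.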

Read-out in another assay: CD90, THY1 (gene 7070)
Kind of assay: BSK_BF4T_CD90: BioMAP Diversity Plus: BF4T Assay for CD90 Biomarker Activity (AID 2284262). The note with it: primary human bronchial epithelial cells with fibroblasts. The essentials: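 CD90 levels by ELISA after 24 h treatment of human bronchial epithelial cell/dermal fibroblast cultures, analysed versus DMSO. Overt cytotoxicity checked in parallel cultures by sulforhodamine B staining.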

Read-out in assay [8]: Interleukin-8 (IL8), CXCL8 (gene 3576)
Description: BSK_BF4T_IL8: BioMAP Diversity Plus: BF4T Assay for Interleukin-8 (IL8) Biomarker Activity (AID 2284263). The conditions noted are these: primary human bronchial epithelial cells with fibroblasts. The essentials: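 Human bronchial epithelial cells with dermal fibroblasts co-culture; IL-8 measured by ELISA 24 hours after dosing, fitted vs DMSO. Cytotoxicity tracked in parallel cultures by SRB total-protein staining.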

Read-out in assay [9]: Interleukin-1 alpha (IL1a), IL1A (gene 3552)
Description: BSK_BF4T_IL1a: BioMAP Diversity Plus: BF4T Assay for Interleukin-1 alpha (IL1a) Biomarker Activity (AID 2284264). The note with it: primary human bronchial epithelial cells with fibroblasts. In outline: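 ELISA read-out of IL-1α from bronchial epithelial cell/dermal fibroblast co-cultures 24 h after compound addition. Increases scored against DMSO negative control. Cytotoxicity monitored by sulforhodamine B staining of parallel cultures.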

Read-out in another assay: KRT18 (gene 3875)
Description: BSK_BF4T_Keratin818: BioMAP Diversity Plus: BF4T Assay for Keratin 818 Biomarker Activity (AID 2284266). The conditions noted are these: primary human bronchial epithelial cells with fibroblasts. The essentials: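 Keratin 8/18 levels quantified by ELISA after 24 h chemical treatment of bronchial epithelial cell/dermal fibroblast co-cultures, fitted in positive direction relative to DMSO. Parallel SRB staining tracks overt cytotoxicity.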

A short description of assay [10]: BSK_MyoF_SRB: Viability Assessment in the BioMAP Diversity Plus: MyoF Assay (AID 2284267).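 Also: total protein by SRB absorbance in parallel cultures as cytotoxicity measure.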 The conditions noted are these: primary human lung fibroblasts. The essentials:
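Confluent human lung fibroblasts were exposed to test chemicals for 24 h. Parallel wells were then fixed in 10% TCA, stained with 0.1% sulforhodamine B and measured at 560 nm. DMSO served as baseline for curve fitting.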

Read-out in assay [11]: Matrix Metallopeptidase 1 (MMP1), MMP1 (gene 4312)
Kind of assay: BSK_MyoF_MMP1: BioMAP Diversity Plus: MyoF Assay for Matrix Metallopeptidase 1 (MMP1) Biomarker Activity (AID 2284268). The note with it: primary human lung fibroblasts. In outline:
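ELISA readout of MMP1 in primary human lung fibroblast cultures, 24 h post-dosing. Gain of signal versus DMSO vehicle control defines activity. Parallel SRB staining (0.1% after 10% TCA fixation, 560 nm) flags overt cytotoxicity.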

Read-out in assay [12]: TIMP metallopeptidase inhibitor 1 (TIMP1), TIMP1 (gene 7076)
Kind of assay: BSK_MyoF_TIMP1: BioMAP Diversity Plus: MyoF Assay for TIMP metallopeptidase inhibitor 1 (TIMP1) Biomarker Activity (AID 2284269). The note with it: primary human lung fibroblasts. The essentials:
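Fibroblasts from human lung are dosed with chemical, cultured 24 h, and assayed for TIMP-1 by ELISA. Increases over the DMSO baseline are scored, with SRB total-protein staining run in parallel for cytotoxicity.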

Read-out in assay [13]: Matrix Metallopeptidase 1 (MMP1), MMP1 (gene 4312)
Kind of assay: BSK_BF4T_MMP1: BioMAP Diversity Plus: BF4T Assay for Matrix Metallopeptidase 1 (MMP1) Biomarker Activity (AID 2284270). The note with it: primary human bronchial epithelial cells with fibroblasts. In outline:
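MMP-1 quantified by ELISA in primary human bronchial epithelial/dermal fibroblast co-cultures, 24 hours post-dosing, with DMSO as baseline; parallel sulforhodamine B staining (560 nm) tracks overt cytotoxicity.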

Read-out in assay [14]: Matrix Metallopeptidase 3 (MMP3), MMP3 (gene 4314)
Kind of assay: BSK_BF4T_MMP3: BioMAP Diversity Plus: BF4T Assay for Matrix Metallopeptidase 3 (MMP3) Biomarker Activity (AID 2284271). The conditions noted are these: primary human bronchial epithelial cells with fibroblasts. In outline:
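MMP-3 level read by ELISA after 24 h chemical exposure of bronchial epithelial cell/dermal fibroblast co-cultures, fitted upward relative to DMSO. Parallel cultures stained with 0.1% SRB after TCA fixation gauge overt cytotoxicity.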

Read-out in assay [15]: Tissue plasminogen activator (tPA), PLAT (gene 5327)
Description: BSK_BF4T_tPA: BioMAP Diversity Plus: BF4T Assay for Tissue plasminogen activator (tPA) Biomarker Activity (AID 2284272). The note with it: primary human bronchial epithelial cells with fibroblasts. In outline: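 tPA level quantified by ELISA at 24 h post-treatment in bronchial epithelial/dermal fibroblast co-cultures, gain of signal scored against DMSO baseline. Parallel cultures stained with 0.1% SRB (560 nm) to flag overt cytotoxicity.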

Read-out in assay [16]: Plasminogen Activator Inhibitor-1 (PAI1), SERPINE1 (gene 5054)
Kind of assay: BSK_BF4T_PAI1: BioMAP Diversity Plus: BF4T Assay for Plasminogen Activator Inhibitor-1 (PAI1) Biomarker Activity (AID 2284273). The note with it: primary human bronchial epithelial cells with fibroblasts. In outline: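 PAI-1 levels quantified by ELISA 24 h post-dosing in bronchial epithelial cell plus dermal fibroblast cultures. Signal gain referenced to DMSO baseline. Sulforhodamine B total-protein staining of parallel wells checked cytotoxicity.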

Assay [17] can be described thus: BSK_BF4T_SRB: Viability Assessment in the BioMAP Diversity Plus: BF4T Assay (AID 2284274). The note with it: primary human bronchial epithelial cells with fibroblasts. The essentials:
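Cytotoxicity measured as total protein: cells fixed with 10% TCA, stained with 0.1% SRB, read at 560 nm. Bronchial epithelial/dermal fibroblast co-culture, 24 h after dosing, with positive-direction fitting relative to DMSO.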

Molecules are shown by their SMILES. Several values for one entry are separate records, joined by “and”; a condition that tells them apart may be missing. Equal entries are not always repeated. More than one record can exist for a structure, and the calls need not agree. Activity calls are given as the source filed them. The calls were made as follows: active = hit-call score of the fitted dose curve at least 0.9, where 1 is the maximum; inactive = score below 0.9.

Take `O=C(O)C(F)(F)C(F)(F)C(F)(F)C(F)(F)C(F)(F)C(F)(F)C(F)(F)C(F)F`: the outcome in [1] was “inactive”; in assay [2], “inactive”; in assay [3], “inactive”; with CD69, CD69 (gene 969) it was “inactive”; in assay [7], “inactive”; in the assay with CD90, THY1 (gene 7070) it was “inactive”. Also, the result (in [8]; in [9]; in the assay with KRT18 (gene 3875); in assay [10]; in [11]; in assay [12]) was inactive. The outcome in assay [13], in [14] and in [17] was inactive. For the same molecule, the AC50 (commonly the concentration giving half of the maximal activity seen) was 0.257 µM (active) with CD69, CD69 (gene 969); 4.86 µM (active) and 2.55 µM (active) in [4]; 2.81 µM (active) and 1.53 µM (active) in assay [5]; 2.59 µM (active) and 3.49 µM (active) in assay [6]; 51.9 µM (active) in assay [13]; 4.37 µM (active) and 2.45 µM (active) in assay [15]. The AC50 in [16] was 2.94 µM (active) and 2.8 µM (active).
Take `O=C(O)C(F)(F)OC(F)(F)C(F)(F)OC(F)(F)C(F)(F)C(F)(F)C(F)(F)F`: the outcome is “inactive” in assay [1]; “inactive” in assay [2]; “inactive” in assay [3]; “inactive” in the assay with CD69, CD69 (gene 969); “inactive” in assay [6]; “inactive” in assay [7]. Besides, the outcome with CD90, THY1 (gene 7070) was “inactive”; in assay [9], “inactive”; in the assay with KRT18 (gene 3875) it was “inactive”; in assay [10], “inactive”; in assay [11], “inactive”; in [13], “inactive”. The outcome in assay [15], in assay [16] and in assay [17] was inactive. For the same molecule, the concentration at half-maximal activity (AC50) is 42.7 µM (active) in [2]; 40.3 µM (active) in the assay with CD69, CD69 (gene 969); 5.34 µM (active) and 2.49 µM (active) in [4]; 8.8 µM (active) and 220 nM (active) in [5]; 1.82 µM (active) and 4.77 µM (active) in assay [8]; 11.9 µM (active) and 8.26 µM (active) in assay [12]. Moreover, the AC50 in assay [14] was 12.9 µM (active) and 17.8 µM (active).
Regarding `NC(=O)c1c(Cl)cccc1Cl`, the result in assay [7], in [10], in assay [11] and in assay [12] was inactive.
Regarding `CCC(=O)OCC=Cc1ccccc1`, the result in assay [7], in assay [10], in [11] and in [12] was inactive.
For the molecule `CCCCCCCC1CCCC1=O` (centres undefined), the outcome in assay [7] and in assay [12] was inactive. Besides, the concentration at half-maximal activity (AC50) in assay [10] and in assay [11] was 32.4 µM (active) each time.
For the molecule `COc1ccccc1NC(=O)CC(C)=O`, the outcome in assay [7], in [10], in assay [11] and in assay [12] was inactive.
Turning to `CC(C)Cc1ccc(C(C)C(=O)O)cc1` (centres undefined), the result in assay [7], in [10], in [11] and in [12] was inactive.
